Screening results as filed in PubChem.
U2OS ROS induce: inducers of reactive oxygen species in cancer cells | U2OS ROS induction, H2DCF-DA fluorescence | ROS induction (% of piperlongumine), % at 10 µM | actives 2% (n = 46,000) | AID 624156; in the data active = ROS induction above about 79%, passing the limit was not always enough;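 note: 0% = DMSO vehicle median and 100% = reference compound median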
YB-1 expr inh: YB-1 expression inhibition; actives 0.37% (n = 30,000); U2OS, qRT-PCR YB-1 vs CDIP delta delta Cp, 16 h; active compounds read high; zero = DMSO, each unit about twofold; AID 434959; delta delta Cp (YB-1 minus CDIP) (no concentration beside the values);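 active = delta delta Cp rounded down to an integer at or above 3, about 3 SD of DMSO wells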;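 note: higher means less YB-1 transcript or more CDIP transcript relative to DMSO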
Active calls of the source: *; . = no result shown. Sampled rows, rich in hits. Any-hit rate of the full collection: about 2.1%.

SMILES	U2OS ROS induce	YB-1 expr inh
CC1CCCCN1C(=O)N1CCOCC1 (stereo not given)	-14.3	.
COc1ccc(S(=O)(=O)Nc2ccc3c(c2)C(=O)N([C@H](C)CO)C[C@H](C)[C@H](CN(C)S(=O)(=O)c2ccc(OC)cc2)O3)cc1	15.1	-0.179
C[C@H](CO)N1C[C@H](C)[C@H](CN(C)S(=O)(=O)c2ccc(F)cc2)Oc2ccc(NC(=O)Nc3ccc(F)cc3)cc2CC1=O	-3.8	0.76
C[C@@H]1CN([C@H](C)CO)C(=O)c2cccc(NC(=O)Nc3ccccc3)c2O[C@H]1CN(C)CC1CC1	6.9	-0.641
C[C@@H]1CCCCO[C@H](CN(C)C(=O)C2CCCCC2)[C@@H](C)CN([C@H](C)CO)C(=O)c2cc(NS(=O)(=O)c3ccc(Cl)cc3)ccc2O1	35.1	0.293
O=C(NCCOc1ccccc1Cc1ccccc1)c1ccc(Br)cc1	26.1	.
Cc1ccc2c(C)nc(NC3=NC(C(=O)Nc4ccc(Cl)c(Cl)c4)CC(=O)N3)nc2c1 (stereo not given)	-9.9	.
C[C@@H]1CN([C@H](C)CO)C(=O)c2cccc(NS(=O)(=O)c3ccc(F)cc3)c2O[C@H]1CN(C)C(=O)Nc1ccc(C(F)(F)F)cc1	92.0*	-0.00163
COc1ccc(CN(C)C[C@H]2Oc3c(NC(=O)Nc4ccccc4)cccc3C(=O)N([C@@H](C)CO)C[C@H]2C)cc1	4.0	-0.0711
Cc1cc(C)c2nc(N3CCCC(C(=O)NC4CCCc5ccccc54)C3)sc2c1 (stereo not given)	-2.6	.
COc1ccc(/C=C2\SC(=S)N(CCCC(=O)O)C2=O)cc1OC	137.6*	-0.312
CC1(C)CC(=O)C(C=NCc2ccc(F)cc2)=C(O)C1	16.4	0.461
COc1ccccc1NC(=O)CSc1ncccn1	-1.3	.
Cc1ccccc1NC(=O)c1cnn2c(C(F)(F)F)cc(-c3ccco3)nc12	7.5	0.153
C/C=C/[C@H](CCn1cc([C@H](O)c2ccccc2)nn1)[Si](C)(C)c1ccc(OC)cc1	109.7*	0.0281
CCOC(=O)CC(N)c1cccc(O)c1 (stereo not given)	-4.3	.
C[C@@H]1CCCCO[C@H](CN(C)C(=O)NC2CCCCC2)[C@@H](C)CN([C@H](C)CO)C(=O)c2cc(NS(=O)(=O)c3cccs3)ccc2O1	83.5*	-0.197
CC(C)(C)Nc1cccccc1=NCc1ccccc1	13.3	0.359
CCCc1c(-c2ccccc2)nc2sc3c(c2c1N)CCCCC3	168.6*	.
O=C(NCc1cn2ccccc2n1)c1cccc(C(F)(F)F)c1	-2.4	.
O=C1c2ccccc2NC(c2ccccc2)N1NS(=O)(=O)c1ccccc1 (stereo not given)	-8.6	.
C[C@H](CO)N1C[C@H](C)[C@H](CN(C)S(=O)(=O)c2ccc(F)cc2)Oc2ccc(NC(=O)Nc3ccc(C(F)(F)F)cc3)cc2CC1=O	85.2*	0.397
COc1ccccc1-c1cc(C(F)F)n2ncc(C(=O)NCc3cccnc3)c2n1	115.9*	.
CC12CC3(C)CC(C)(C1)CC(CN=Cc1ccc(O)cc1)(C2)C3	28.5	-0.159
C[C@H](CO)N1C[C@H](C)[C@@H](CN(C)Cc2ccc(-c3ccccc3)cc2)Oc2c(NC(=O)C3CC3)cccc2C1=O	173.3*	0.725
SMILES	U2OS ROS induce	YB-1 expr inh
CCc1ccc(CNC(=O)CN2C(=O)CSc3ncccc32)cc1	-16.3	.
Cc1ccc(S(=O)(=O)N2Cc3ccccc3C2)cc1	-2.2	.
CC(=O)O[C@H]1[C@H](Oc2ccccc2COC(=O)C2(O)C=CCCC2=O)O[C@H](COC(=O)C2(O)C=CCCC2=O)[C@@H](O)[C@@H]1O (stereo not given in full)	89.1*	0.081
Cc1noc(C)c1S(=O)(=O)Nc1cccc2c1O[C@H](CN(C)S(=O)(=O)c1ccc(Cl)cc1)[C@H](C)CN([C@@H](C)CO)C2=O	103.0*	-0.207
CSc1nn(-c2ccccc2)cc1C(=O)N1CCCCC1	-15.5	.
Cc1ccc(S(=O)(=O)N(C)C[C@H]2OCCCC[C@@H](C)Oc3ccc(NC(=O)Nc4ccc(C(F)(F)F)cc4)cc3C(=O)N([C@H](C)CO)C[C@@H]2C)cc1	21.9	0.0858
COc1ccc(S(=O)(=O)N(C)C[C@@H]2OCCCC[C@@H](C)Oc3ccc(NC(=O)Nc4ccc(C(F)(F)F)cc4)cc3C(=O)N([C@H](C)CO)C[C@@H]2C)cc1	32.3	-0.0118
CC(C)(C)c1ccc(C(=O)Nc2c3c(nn2-c2ccc(Cl)cc2)CSC3)cc1	8.2	.
Cc1cc(C(=O)Nc2cccc3c2O[C@H](CN(C)Cc2ccc(-c4ccccc4)cc2)[C@H](C)CN([C@@H](C)CO)C3=O)n(C)n1	18.7	-0.407
